# Measured values reported in PubChem BioAssay (Tox21).
# Inconclusive results are not listed. Unmarked numbers belong to inactive results. Activity calls are given as the source filed them. Calls come from the whole dose curve; as a rule, active = well fitted cell-killing curve with a large enough effect in the repeat runs; inconclusive = weak or mixed curves, or effect the other way; inactive = flat fitted curve, though single readings scatter.
# Assay: qHTS assay to identify small molecule antagonists of the androgen receptor (AR) signaling pathway using the MDA cell line in the presence of 0.5 nM R1881 - cell viability counter screen (AID 1259242); note: nearly all actives have a fitted effect of over 45% in size
# Details: MDA-kb2 viability, CellTiter-Fluor protease fluorescence, 16 h; series mostly up to 92.4 µM; viability change, negative = cytotoxic: at the top concentration
# Source text: U.S. Tox21 Program National Center for Advancing Translational Sciences [NCATS] NIH Chemical Genomics Center [NCGC] U.S. Environmental Protection Agency [EPA] National Institutes of Environmental Health Sciences [NIEHS] National Toxicology Program [NTP] U.S. Food and Drug Administration [FDA] Tox21 Assay Overview: Androgen receptor (AR) is an important member of the nuclear receptor family. Its signaling plays a critical role in AR-dependent prostate cancer and other androgen related diseases. Considerable attention has been given in the past decades to develop methods to study and screen for the environmental chemicals that have the potential to interfere with metabolic homeostasis, reproduction, developmental and behavioral functions. Therefore AR binding assay for screening androgen antagonists can be used to identify potential endocrine disruptors. MDA-kb2 cells (from ATCC, deposited by Wilson et al.) were used to screen for AR inhibitors against Tox21 compound libraries. These cells are human breast carcinoma cells that were stably transfected with a luciferase reporter gene under control of the MMTV promoter that contains response elements for both androgen receptor (AR) and glucocorticoid receptor (GR). The current screening for identification of AR inhibitors against Tox21 libraries used lower concentration of (0.5 nM) R1881 as a stimulator. The cytotoxicity of the Tox21 compound libraries against MDA-kb2 cell line was tested by measuring live-cell protease activity using CellTiter-Fluor assay in the same wells.
# Tox21 Assay Protocol Summary: MDA-kb2 cells (cells cultured without CO2) were dispensed at 3,000 cells/well in 4 uL of culture medium into white wall/solid-bottom 1536-well plates (Corning Life Sciences, Corning, NY) using a Multidrop Combi (ThermoFisher Scientific, Waltham, MA) dispenser. After the assay plates were incubated at a 37C and 0% CO2 for 5 hr, 23 nL of compounds dissolved in DMSO, positive controls or DMSO only was transferred to the assay plate by a Pintool station (Kalypsys, San Diego, CA). The transfer of compounds was followed by the addition of 1 uL of 0.5 nM (final concentration) agonist (R1881)/culture medium using a Flying Reagent Dispenser (FRD, Aurora Discovery, San Diego, CA). The plates were incubated at 37C and 0% CO2 for 16 hr. For cytotoxicity assay, 1 uL of CellTiter-Fluor reagent (Promega Corporation, Madison, WI) was added to each well using the FRD and after 30 min incubation at 37C and 0% CO2, The fluorescence intensity was measured using ViewLux plate reader (PerkinElmer, Shelton, CT).
# % is set by controls: 0 for no effect and ±100 for the full control effect; potency is the fitted concentration of half-maximal effect.
Compound,"viability change, negative = cytotoxic",Potency
S=c1[nH]c2ccccc2s1,6.36%,
CCC(Cl)C(Cl)C(Cl)CC(Cl)C(Cl)C(C)Cl (stereo not given),-2.5%,
COc1cc(/C=C/C(=O)O[C@H]2CC[C@]34C[C@]35CC[C@]3(C)[C@@H]([C@H](C)CCC=C(C)C)CC[C@@]3(C)[C@@H]5CC[C@H]4C2(C)C)ccc1O,0.75% [at 42.5 µM],
Clc1ccc(C(Cn2ccnc2)OCc2ccc(Sc3ccccc3)cc2)c(Cl)c1 (stereo not given),-0.189% [at 42.5 µM],
CC1=NC(C)OC1C (stereo not given),-1.5%,
CC1(C)CCC(C)(C)c2cc(C(=O)Nc3ccc(C(=O)O)cc3)ccc21,-11.4%,
CCCN(CCC)C(=O)C(CCC(=O)OCCCN1CCN(CCOC(=O)Cc2c(C)n(C(=O)c3ccc(Cl)cc3)c3ccc(OC)cc23)CC1)NC(=O)c1ccccc1 (stereo not given),-5.59% [at 42.5 µM],
OCCCCCCCCCCCCBr,-10.1%,
c1cc(C(c2ccc(OCC3CO3)cc2)c2ccc(OCC3CO3)cc2)ccc1OCC1CO1 (stereo not given),-13.4%,
O=[N+]([O-])c1ccccc1Nc1ccccc1,0.0463%,
CC(C)(C)C(=O)OCOC(=O)[C@@H]1N2C(=O)[C@@H](NC(=O)[C@H](N)c3ccccc3)[C@H]2SC1(C)C,1.25% [at 42.5 µM],
CCN(Cc1cccnc1)C(=O)c1cccc(Cl)c1[C@]1(C)C(=O)N(Cc2ccc(OC)cc2OC)c2ccc(Cl)cc21,-16.4%,
CCCCC(CC)COC(=O)c1ccccc1C(=O)O (stereo not given),6.63%,
N=C1N=C(N)c2ccccc21,-19.7%,
CCCCCOC(=O)CCCC,3%,
Fc1ccc([C@@H]2CCNC[C@H]2COc2ccc3c(c2)OCO3)cc1,-17.8% [at 42.5 µM],
Cn1cc(C(=O)[C@@H]2CCc3nc[nH]c3C2)c2ccccc21,-0.432% [at 42.5 µM],
CN(C)c1ccc(C2(c3ccc(N(C)C)cc3)OC(=O)c3cc(N(C)C)ccc32)cc1,0.726%,
O=C(Nc1cccc(Cl)c1)OCC#CCCl,,61.1 µM (active)
CCN(C(=O)c1cc(C)cc(OC[C@H](C)Nc2ccncc2)c1)C(C)C,0.658% [at 42.5 µM],

Compound,"viability change, negative = cytotoxic",Potency
C[C@@H]1C[C@H]2[C@@H]3CCC4=CC(=O)C=C[C@]4(C)[C@@]3(Cl)[C@@H](O)C[C@]2(C)[C@@]1(OC(=O)c1ccco1)C(=O)CCl,-4.05% [at 42.5 µM],
CCCCCCOC(=O)c1ccc(O)cc1,,inactive
Cc1cc(O)c2ccccc2c1O,,18.8 µM (active)
O=C(O)c1ccc(Cl)c(Cl)c1,6.46%,
NC(=O)CC[C@@H]1NC(=O)[C@H](Cc2ccccc2)NC(=O)[C@H](Cc2ccc(O)cc2)NC(=O)CCSSC[C@@H](C(=O)N2CCC[C@H]2C(=O)N[C@@H](CCCN=C(N)N)C(=O)NCC(N)=O)NC(=O)[C@H](CC(N)=O)NC1=O,-1.6% [at 42.5 µM],
COc1cccc(N)c1,-0.98%,
COC(=O)C1=C(C)NC(C)=C(C(=O)OCCc2ccc(N3CCN(C(c4ccccc4)c4ccccc4)CC3)cc2)C1c1cccc([N+](=O)[O-])c1 (stereo not given),-0.943% [at 42.5 µM],
C=C(C)C(=O)OCC[N+](C)(C)C,-8.81%,
N#CC1(c2ccc(F)cc2)CCC(=O)CC1,3.81% [at 42.5 µM],
Cc1oc(-c2ccccc2)nc1CCC(=O)c1ccc(CC2SC(=O)NC2=O)cc1 (stereo not given),-7.3% [at 42.5 µM],
CCCC(=O)OC[C@@H](OC(=O)CCC)[C@@H](OC(=O)CCC)[C@H](Cn1c2nc(=O)[nH]c(=O)c-2nc2cc(C)c(C)cc21)OC(=O)CCC,3.5% [at 42.5 µM],
C[n+]1ccn(Cc2ccccc2)c1,-3.63%,
O=C(Nc1cccc([N+](=O)[O-])c1)c1cc2ccccc2cc1O,,6.86 µM (active)
CCCCCCCCCOC(=O)c1ccc(O)cc1,-21.6%,
CC1=C(/C=C/C(C)=C/C=C/C(C)=C/C=O)C(C)(C)CCC1,,60.8 µM (active)
CC(C)(C)c1ccc(C(=O)O)cc1,0.429%,
CCCN(CCC)c1c([N+](=O)[O-])cc(C(F)(F)F)c(N)c1[N+](=O)[O-],,60.9 µM (active)
Oc1cccc(-c2c3nc(c(-c4cccc(O)c4)c4ccc([nH]4)c(-c4cccc(O)c4)c4nc(c(-c5cccc(O)c5)c5ccc2[nH]5)CC4)C=C3)c1,,7.5 µM (active)
NC(=O)NS(=O)(=O)c1ccc(N)cc1,1.23% [at 42.5 µM],
CC(C)=CCOc1ccc(/C=C/C(=O)c2ccc(OCC=C(C)C)cc2OCC(=O)O)cc1,-3.61% [at 42.5 µM],
